The record followed here is PubChem BioAssay AID1159506 (National Center for Advancing Translational Sciences (NCATS), 2015).

The full ranking holds about 59,000 sequences; the median of the read-out is about -0.00055, and the lowest 2% start at about -2. The entries come from a sample that favours the lowest values as a whole.

The experiment is described as follows: Identification of proteins required for the processing of the EWS-FLI1 nascent transcript.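 Also: robust z of luciferase light less the median z of siRNAs with the same seed.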 As to conditions: TC32 Ewing sarcoma NR0B1-luc vs CMV-luc (EWS-FLI1 target promoter against control promoter), 48 h; screened at 20 nM (by protocol). An outline of the steps:
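Readout: OneGlo luminescence, 48 h post-transfection, TC32-NR0B1-luc vs TC32-CMV-luc in parallel. siRNA 20 nM final, RNAiMax lipid, 600 cells/well; z-score-MAD transformed, then seed-adjusted.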
Regarding UCACUGUCAAUCAUGCGCU against CACNG1, the seed-corrected z-score was -1.04. For the sequence UUCGCAAUGUUGGUUCACC against TEX15, the seed-corrected z-score was -0.211. The result for UAUUAGACAGAACUCUUGG against TNRC6C reads -14.8; that for UAUACUCCCGCACAUAGCC against PI4KA, -0.673; that for AAACUUAUAGAACUCACUG against CCDC148, -0.143. Under UCUUGCAACAGAGCCCUGA against TESK1 stands -0.681; under UUACUUCAAAACGGUAUCC against ASB17, -9.19; under UAUUGACCACAAUCGAGGC against PIGX, 1.23.

Consider UGCAUGAAUAGAGUCGGCG against RAB22A, for which the seed-corrected z-score was -0.347. Under UGAAGUUAAUGGGCCCUGG against MYL12BP2 stands 0.711. For the sequence UGGGAUUUUAAAACGGCGG against DPP9, the seed-corrected z-score amounted to 0.0729. UUUUCUACAGCUCUCACUC against CREB3 yielded a seed-corrected z-score of -2.05.

AUAGAAUCUAGGGAAAUAG against HBD yielded a seed-corrected z-score of 1.15.

Regarding UCCAGUUGCACUUCUGUCC against CGREF1, the seed-corrected z-score was -3.65.

Sequence UUCAGACUUGUUUUCACCC against POU1F1 yielded a seed-corrected z-score of -0.00706.

UGCUGUAAUGAUGUACUCC against KIAA1549: the seed-corrected z-score is -1.71. Under AAACAGACCACCUCGUAGG against MTUS2-AS1 stands 0.795. The result for UAGGUCGAAAGAACUCAGC against PEX3 reads -0.0828; that for UCAUCUUCUUCCGUUGCCG against PPP1R1A, 0.273.

With ACAGCUAUAAAGGUGAUCC against MTMR1, the seed-corrected z-score was -2.56. Sequence UACAUUGUAGCAGAUGUUG against ACSS2 gave a seed-corrected z-score of -0.36. UCAGCUAACAAAGAGUCGC against STAG3 displayed a seed-corrected z-score of 0.617.

As to UUCUCACUCAUGUUGCCUC against ZNF768, the seed-corrected z-score was determined as 0.198.

UAAUUUCAAGCCGAUCUUC against EIF3H gave a seed-corrected z-score of -1.14. As to UAAAGAGUAAAGGUCUUCC against ZNF540, the seed-corrected z-score worked out at 0.799. Under UAUUCGUCAGCUCAAACUC against IQCH stands -1.02; under UUGCGUUCCACAUGUUGAC against PRDM7, -9.3; under UUGGAAGUCACAGUCAUCC against CST7, -0.103. Under AUAGGAGAUCGCAUCGCCC against CACFD1 stands -0.00387.

For the sequence AUACGUAUCCCGGACGCAG against SLC25A47, the seed-corrected z-score was 2.25. For UCUGUUAGCAGCUGGUUUG against SH3D19, the seed-corrected z-score is -2.01. Under UUCUGGAUUCUGGGCAUCG against IFI6 stands -0.197.

UGUCCAAUUAGGGACCAGC against SLF2 came in with a seed-corrected z-score of -0.225. Under UUUCUGAUCAGGUCCAUGA against SLC1A6 stands -0.114; under UAUAGUAAUCAGCUAGUGG against MED6, -3.7; under AUUCAUAGAAGUAUUCUGC against WIF1, -0.598. Under UGAUGAAGUAGGUCACGGC against SLC29A4 stands 0.41; under UAACUGAUCAGACCACAAC against TUBA1A, 0.266; under AAACUUGGUUGAGUGAUCC against KRBA2, 0.654. The result for UUUCAUCUCUCUUAGAUAC against AP3S1 reads -0.346; that for AAAUGUCUUAGGGAUUGGG against ITPRIPL1, -2.1; that for AAGAAUUCCAUACAUCUUC against ACKR1, -0.0448.

UCUCUAACUUCGACCCUCU against C19orf68 showed a seed-corrected z-score of 0.527.

UUUCGGUACGUGUAGUAGC against STRA6 gave a seed-corrected z-score of 0.803. In the case of UUCCAGGAUACUUUAAUCC against PON1, the seed-corrected z-score was -0.178. In turn, UUAUAACCACUGACUCUCC against MIPEPP3 yielded a seed-corrected z-score of 0.124. The result for ACAGUUAUUCUGUCCAUCG against LDLRAD3 reads -6.33; that for UAGUCGAACACCAAGAGGG against CDH3, -0.271; that for UUAGUUCGUUCCUCUGUGC against PSMC5, 1.1. Under UUUGUCAGAAAACGCAUCC against GPR149 stands -2.76; under AAAGAGAUAAUGUUCCUCC against FAM180B, 0.869. Under UGAUAGAUGAAUAUCAUCC against KIAA0232 stands -0.728; under UUCCAUAGUAGUAGGAUCU against TMEM14B, 0.134; under UCUCUAAAAGGUGUCUUGC against SH3RF2, 0.606. In the case of UCGGAUUGAUCUGUUAUGG against CFAP54, the seed-corrected z-score is -1.05.

The sequence AAGGUUGCUAUACGUGGGC against C19orf35 had a seed-corrected z-score of -2.85. The result for AUACAUGCAGCUGUGGUUG against GABRB1 reads -1.3; that for UGGUGAUUCAGAUAGCUGG against ARHGAP11A, -0.84; that for UCAGCAUCUUCCAUGAUAG against B3GNT4, -0.437. The result for UAUAAGUUUCCUCCCAUGC against TM6SF1 reads 0.269. UGUAUUAUCGUGUCCGAGC against CTNNBL1 gave a seed-corrected z-score of -0.748. The result for UAUUCUGAGAUGCGAAGGC against SLC26A11 reads 0.879; that for AAAGCUGCAACUGCCUCCC against C2orf48, -2.61. For the sequence UCAUAGUCCAUUCAGAGUU against CEACAM19, the seed-corrected z-score was 0.0695. The result for UCUUUCUUUAGUCUGAGUG against NMUR2 reads 0.78; that for UUGAUAUCCAGCACAUUGC against CORO2B, 1.69. Under ACCAGUAUAACCCAGAGUC against FCGR1A stands 0.036; under UUCAAUGCAUACAUAGAGC against ZNF585A, 0.552. Regarding UCUCGGUUCAUUUUCUUGA against HOXC10, the seed-corrected z-score came out at 0.936. The sequence UCUCUGUAUCGUAUGGUGG against NTN4 registered a seed-corrected z-score of -0.868. The result for UUCAUAAAGAGGAGGUACC against CLUH reads 0.239.

The sequence UCUGGAACUAUUUACUCGG against NEMP1 displayed a seed-corrected z-score of -14.8. Under UUCCUCGUAGGUCCACUCG against ARID3C stands -0.393; under UUCAUAACGAGUUGGAGCC against RPL30, -2.42. As for UUGGUAUCAUCUUCUGUAG against PLXDC2, the seed-corrected z-score is -0.075. The result for ACAGAUAUAACACUCAUCG against ANO10 reads -0.322; that for UUAGUAGUGACAUUUCGGG against MRE11A, -0.0144; that for UGGUAUAUAAGGGAUGAGC against ZNF611, -2.07. As for UUUGUAGCAGGUACAGGCC against EPPK1, the seed-corrected z-score was determined as -0.0968. Under UUGGGUCCGAGGAACAACU against ZNF469 stands 0.678. The result for UACCUCUUAAUAAGAUCUG against ATP8A2 reads 0.0625; that for AUAGUAAGCAGCCUUCUGC against HOXD3, -3.99; that for UUCUGAGUAAUCUACAAUG against RHOT1, 0.1. The result for UGACAUACUUCGUAAGUCC against ERLEC1 reads 0.555; that for UAGAAAGUCUUUACUAUGU against PIGA, -1.02; that for UUCUUUAUCUCGAUGAUGC against FAM117B, -3.46. As for UUGAAUUCAUUGCAUGUCC against CTSZ, the seed-corrected z-score stood at 0.0627. As for AAGGGUAUCUGAGUCCUUG against RC3H2, the seed-corrected z-score is -0.0262. Under UUGAAGUUUGGAUAUUACC against GABPB2 stands -0.668; under UUUAGUUCCAGUGCCUUAG against CCDC151, 0.491. The result for UUAACAACUUUAGUCCUGC against EFHC1 reads 0.0527; that for UCUGGAGUUCUCAUUAGAC against IRF7, 0.205. AUCUUUAACCCGAAAGGUC against STRC showed a seed-corrected z-score of -3.57. In the case of UUCCUCAUGAGCACCAUCC against TEDDM1, the seed-corrected z-score was 0.185. Under AACUGGGACUUGUUUUACC against FAM83F stands 0.219; under UUACAGGUAGCGGCAAGCA against SP8, 0.823. The sequence UUGCGGGUGACAAUCUCCC against CROCC displayed a seed-corrected z-score of 0.165. Turning to UAGGGUCAUCGAGAGGUUC against MAML3, the seed-corrected z-score is -2.49. Consider UCAGCUGCACUUUCAGUAG against GOLGA8J, for which the seed-corrected z-score was found to be -1.61. The sequence UUUGCGAUCUUCGAAGCCC against REEP3 registered a seed-corrected z-score of -0.668. In turn, UUAUGUCUCAUGAGUCGGU against ZNF548 displayed a seed-corrected z-score of -0.149. Sequence AAAUGUGCUCAAACUGUCU against ARL14 yielded a seed-corrected z-score of -0.125. As for UAAGCUAUUUCCUCGGCUC against MTCH2, the seed-corrected z-score was 0.402. AAAGUGGACACCAUAGACC against HGD showed a seed-corrected z-score of 0.0682. The result for UGGUUUUAGAGGAAUAGGG against SLC51A reads -0.953. Under AAAGCGAGUUUUCUCAUCC against COPA stands -4.21; under UCAGUUUGUAGUCAGAGCC against AP3S2, 0.309; under ACUCUUAUCAGGCACAUCC against IMPAD1, -0.93. AUCUGAUCCAUAUUCUCCC against DIEXF returned a seed-corrected z-score of 0.628. Under UACAAGAAUAGUCACAAUG against OR5H1 stands 0.319; under AAACUUAUACUUCUGGUAC against VBP1, -0.149; under AAACCGUCCUUCCUCAUGC against IL16, 0.0574. Under AAAGUCAUCAGCAAUUUGG against OR10G8 stands -1.41; under UUCGUGGGUAGCCAUGACC against F8A2, 0.752. The result for AUAUGCUUCACCUCUUUAC against SNTB2 reads -2.92; that for UAGUCGAUUAAACAGAGCC against RBPJ, 0.0342; that for AUAAAACUCAUCUGAGUCC against CYP11B2, 0.754. Take UUCUUGAGAAGCAGGUUCU against STAT6: the seed-corrected z-score amounted to -0.716. UGCUUUUUCAUGGACCACC against SOD1: the seed-corrected z-score is -3.09.

Consider AAUAGGAUAAAUGUUCCGG against SMURF2, for which the seed-corrected z-score is 0.293. Under UAUCUCCACAUACCCGUUC against INHBA stands -0.368; under UCCAUUCCUAUACUAGUCC against ABCG2, -0.43; under AUAGGUACUACAUAUGAGC against DSC2, -0.323. As to UGGUCUUAAAAUUAGAGUG against CALR3, the seed-corrected z-score was -2.01. Under UAUUGUCCAAAUGCUCAGG against SALL1 stands -0.159.

For UGAACUGCCUGGUCUGUCG against PDE6G, the seed-corrected z-score is -0.214.

Consider UUCUUGACGUGCUUCAUUC against SCO1, for which the seed-corrected z-score stood at -0.488. The sequence UGAUCUUAUAGUAAUCAGG against BRD4 came in with a seed-corrected z-score of -2.52.

In the case of AAGACUUCCAUCUAAGAUC against SLC39A11, the seed-corrected z-score worked out at -1.62. The result for AAAGUGACUAUUGUCAGGU against OR5M10 reads -0.162. Turning to AAUGAUUUUAGAAGCCUGU against NPR3, the seed-corrected z-score is 0.11. The result for UUCUUUCCAAACGCAAGAU against RPRML reads -2.78. Under UGGUGGUCCACCUUGUUAG against F13A1 stands -1.25.
